We go through 40 compounds from PubChem BioAssay (Tox21).

Each structure is given as a SMILES string. Records with an inconclusive call do not appear. Where a call stands in place of a potency, no number is given. Where a structure was tested more than once in an assay, its records may differ in their call. Active and inactive are the calls of the source. Calls come from the whole dose curve; as a rule, active = well fitted cell-killing curve with a large enough effect in the repeat runs; inconclusive = weak or mixed curves, or effect the other way; inactive = flat fitted curve, though single readings scatter.
Potency is the fitted concentration of half-maximal effect.

A short description of the test: qHTS assay to identify small molecule agonists of the TGF-beta/Smad signaling pathway - cell viability counter screen (AID 1346829). Note: nearly all actives have a fitted effect of over 45% in size. As to conditions: SBE-bla HEK293T viability, CellTiter-Glo luminescence, 5 h; series mostly up to 76.8 µM. From the text:
National Center for Advancing Translational Sciences [NCATS]
NIH Chemical Genomics Center [NCGC]
U.S. Environmental Protection Agency [EPA]
National Institutes of Environmental Health Sciences [NIEHS]
National Toxicology Program [NTP]
U.S. Food and Drug Administration [FDA]
Transforming growth factor beta (TGF-beta) superfamily consists of a large number of structurally related dimeric proteins that act as hormones or local mediators in regulating a wide range of biological functions. This superfamily includes TGF-betas themselves, the bone morphogenetic proteins (BMPs) and the activins. These ligands induce oligomerization of serine/threonine receptor kinases and phosphorylate the cytoplasmic signaling molecules of Smad protein family. CellSensor SBE-bla HEK 293T cell line (Life Technologies, Carlsbad, CA), responsive to TGF-beta was used to screen Tox21 10K compound library for identification of agonists/antagonists of the Smad signaling pathway. This cell line contains a beta-lactamase reporter gene under control of the Smad binding element (SBE) stably integrated into HEK 293T cells. Also cytotoxicity of the compounds was tested in parallel by measuring the cell viability using CellTiter-Glo assay system in the same wells.
Tox21 Assay Protocol Summary:
SBE-bla HEK 293T cells were dispensed at 4,000/well in 6 uL of assay medium into black wall/clear-bottom 1536-well plates using a Multidrop Combi (ThermoFisher Scientific, Waltham, MA) dispenser. After the assay plates were incubated at 37 C and 5% CO2 for an overnight, 23 nL of compounds dissolved in DMSO, positive controls or DMSO only was transferred to the assay plate by a Pintool station (Kalypsys, San Diego, CA). The assay plates were incubated at 37 C and 5% CO2 for 5 hr. One uL of LiveBLAzer B/G FRET substrate (Life Technologies) was added using a Flying Reagent Dispenser (FRD, Aurora Discovery, San Diego, CA) and the plates were incubated at room temperature for 2 hr. Fluorescence intensity (405 nm excitation, 460 nm and 530 nm emissions) was measured using an Envision plate reader (PerkinElmer, Shelton, CT). For cytotoxicity read, 4 uL of CellTiter-Glo reagent (Promega Corporation, Madison, WI) was added to each well of the assay plates using FRD. After 30min incubation at room temperature, the luminescence intensity was measured using ViewLux plate reader (PerkinElmer).
In the case of `CCOc1ccc(NC(=O)CC(C)O)cc1` (stereo not given), the Potency entry was “inactive”.
Consider `CCCCC(CC)COC(=O)/C=C/c1ccc(OC)cc1` (stereo not given), for which the Potency result was “inactive”.
The value for `C/C=C/c1ccc(OC)cc1` was “inactive”; that for `Cc1ccc(C)c(OCCCC(C)(C)C(=O)O)c1` was “inactive”.
The value for `O=C(O)c1cccc([N+](=O)[O-])c1` was “inactive”; that for `OCCc1ccccc1` was “inactive”; that for `CC(C)[C@@H]1CC[C@@H](C)C[C@H]1O` was “inactive”.
The value for `O=C1CN(/N=C/c2ccc([N+](=O)[O-])o2)C(=O)N1` was “inactive”; that for `O=C(O)/C=C\C(=O)O` was “inactive”; that for `NC(=O)NC1NC(=O)NC1=O` (stereo not given) was “inactive”.
Consider `c1ccc2[nH]ccc2c1`, for which the Potency is 42.9 µM (active) and inactive.
`N=C(N)c1ccc(OCCCCCOc2ccc(C(=N)N)cc2)cc1`: the Potency result is “inactive”.
As for `Nc1ccc(S(=O)(=O)Nc2nccs2)cc1`, the Potency entry was “inactive”.
Then `CCCNC(=O)NS(=O)(=O)c1ccc(Cl)cc1`, with “inactive”; and `O=C(O)CCCCCCCC(=O)O`, with “inactive”.
The value for `Nc1ccc(C(=O)O)cc1` was “inactive”; that for `CCCCOC(=O)CC(CC(=O)OCCCC)(OC(C)=O)C(=O)OCCCC` was “inactive”; that for `CC(C)(Oc1ccc(C2CC2(Cl)Cl)cc1)C(=O)O` (stereo not given) was “inactive”.
For the compound `CCC1(c2ccccc2)C(=O)NCNC1=O`, the Potency entry is “inactive”.
Then `CC(=O)NS(=O)(=O)c1ccc(N)cc1`, with “inactive”; and `Nc1ccn([C@H]2CC[C@@H](CO)O2)c(=O)n1`, with “inactive”.
The value for `O=C(O)CCC(=O)O` was “inactive”; that for `Cc1cn([C@H]2C[C@H](N=[N+]=[N-])[C@@H](CO)O2)c(=O)[nH]c1=O` was “inactive”; that for `O=S(=O)(O)c1ccc2cc(O)ccc2c1` was “inactive”.
In the case of `C1N2CN3CN1CN(C2)C3`, the Potency entry is “inactive”.
The value for `O=C(C1CCCCC1)N1CC(=O)N2CCc3ccccc3C2C1` (stereo not given) was “inactive”.
Then `OC(Cn1cncn1)(Cn1cncn1)c1ccc(F)cc1F`, with “inactive”; and `NC(=O)c1ccccc1O`, with “inactive”; and `CCCN(CCC)S(=O)(=O)c1ccc(C(=O)O)cc1`, with “inactive”.
Regarding `Cn1cc[nH]c1=S`, the Potency result was “inactive”.
Then `Cc1cc(=O)[nH]c(=S)[nH]1`, with “inactive”.
Then `CNC[C@H](O)c1cccc(O)c1`, with “inactive”; and `O=C(O)c1[nH]n(-c2ccc(S(=O)(=O)O)cc2)c(=O)c1N=Nc1ccc(S(=O)(=O)O)cc1`, with “inactive”; and `NC(N)=NC(=O)c1nc(Cl)c(N)nc1N`, with “inactive”.
With `CC(O)C(=O)O` (stereo not given), the Potency entry is “inactive”.
The value for `Cn1c(=O)c2[nH]cnc2n(C)c1=O` was “inactive”.
Then `CCCCC1C(=O)N(c2ccccc2)N(c2ccccc2)C1=O`, with “inactive”.
Then `NNC(=O)c1ccncc1`, with “inactive”; and `CCCC(CCC)C(=O)O`, with “inactive”.
Consider `CC(=O)Nc1nnc(S(N)(=O)=O)s1`, for which the Potency entry was “inactive”.
